Inconclusive results are not listed. A number with no mark means an inactive call. The source made the active and inactive calls. Unless noted, calls follow the shape of the dose curve; as a rule, active = well fitted curve in the direction sought with a large enough effect in the repeat runs; inconclusive = weak or mixed curves; inactive = no such curve, though single readings can be large; an effect the other way counts as inactive or inconclusive.

The text below walks through data of PubChem BioAssay (Tox21).

Test [1] in a line: qHTS assay to identify small molecule agonists of the vitamin D receptor (VDR) signaling pathway - cell viability counter screen (AID 743224). Also: nearly all actives have a fitted effect of over 50% in size. Also: potency is read from the fitted curve at half-maximal effect. As to activity change, negative = cytotoxicity: series mostly up to about 63 µM; % is scaled to controls: 0 for no effect and ±100 for the full control effect. A digest of the protocol: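 Viability is measured in the same wells as the VDR-bla reporter assay: after 16 h compound treatment and 2 h substrate loading, CellTiter-Glo is added and luminescence read 30 min later.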
A general note: In qHTS, concentration-response curves come from the screen itself.

Test [2] is described as follows: qHTS assay to identify small molecule agonists of the NFkB signaling pathway (AID 1159509; active = well fitted curve in the direction sought with a large enough effect in the signal ratio in the repeat runs, not every such curve was filed as active; the % refers to the signal ratio; also: series mostly up to about 61 µM; % is scaled to controls: 0 for no effect and ±100 for the full control effect). In short, it runs like this:
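NFkB-bla ME-180 cells with a beta-lactamase reporter under an NF-kB response element were plated overnight, treated with compounds in DMSO for 5 hr at 37 C, then loaded with FRET substrate for 1.5 hr at room temperature.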

Test [3] is described as follows: qHTS assay to identify small molecule agonists of the NFkB signaling pathway - cell viability counter screen (AID 1159515; calls by dose curve; also: series mostly up to about 61 µM; % is scaled to controls: 0 for no effect and ±100 for the full control effect; nearly all actives have a fitted effect of over 55% in size). A digest of the protocol: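 Multiplexed viability readout: after the 5 hr compound exposure and 1.5 hr FRET substrate step, CellTiter-Glo reagent went into the same NFkB-bla ME-180 wells; ATP luminescence was measured after 30 min at room temperature.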

The nature of test [4]: qHTS assay to identify small molecule antagonists of the retinoid-related orphan receptor gamma (ROR-gamma) signaling pathway - cell viability counter screen (AID 1159520). Also: % is scaled to controls: 0 for no effect and ±100 for the full control effect; nearly all actives have a fitted effect of over 50% in size. A digest of the protocol:
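Tet-on ROR gamma CHO cells (1,000/well) were plated 4 hr, given compounds in DMSO for 2 hr at 37 C, then induced with 1 uM final doxycycline for 16 hr. Viability was read as ATP by CellTiter-Glo luminescence after 30 min.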

Test [5] deals with Nuclear receptor ROR-gamma (Homo sapiens) (UniProt P51449). Description: qHTS assay to identify small molecule antagonists of the retinoid-related orphan receptor gamma (ROR-gamma) signaling pathway (AID 1159521; also: nearly all actives have a fitted effect of over 50% in size; also: potency is read from the fitted curve at half-maximal effect). In short, it runs like this:
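Inducible-expression reporter assay: doxycycline (1 uM final) switched on RORγ in CHO cells bearing a ROR response element-luciferase construct, with test compounds present from 2 h beforehand. Decreased luminescence after 16 h defined antagonist activity.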

Test [6] in a line: qHTS assay to identify small molecule agonists of the AP-1 signaling pathway - cell viability counter screen (AID 1159525; calls by dose curve; also: nearly all actives have a fitted effect of over 55% in size). A digest of the protocol:
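ME-180 AP-1-bla, 2500 cells/well, Opti-MEM + 0.5% dialyzed FBS; overnight 37 °C; cpd 15-pt titration, 5 h 37 °C; CellTiter-Glo 30 min RT; luminescence read; normalised to TOAB and DMSO controls.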

Test [7] is described as follows: qHTS assay to identify small molecule agonists of the AP-1 signaling pathway (AID 1159526; calls by dose curve; also: % is scaled to controls: 0 for no effect and ±100 for the full control effect).
Test [8] can be described thus: qHTS assay to identify small molecule agonists of the RXR signaling pathway - cell viability counter screen (AID 1159529). Also: series mostly up to about 77 µM; % is scaled to controls: 0 for no effect and ±100 for the full control effect; nearly all actives have a fitted effect of over 50% in size. In short, it runs like this:
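Counter screen: CellTiter-Glo luminescence. Cells: RXR-alpha-UAS-bla HEK 293T. Medium: 2% charcoal-stripped FBS. Treatment: 16 h, 37 C. Reagent incubation: 30 min, RT.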

Test [9] can be described thus: qHTS assay to identify small molecule antagonists of the retinoid acid receptor (RAR) signaling pathway - cell viability counter screen (AID 1159551). Also: % is scaled to controls: 0 for no effect and ±100 for the full control effect; nearly all actives have a fitted effect of over 35% in size. A digest of the protocol:
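Cytotoxicity counter screen in C3RL4 cells: 6 h compound exposure with 1 uM retinol (final), viability from cellular ATP by luminescence.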

A short description of test [10]: qHTS assay to identify small molecule antagonists of the retinoic acid receptor (RAR) signaling pathway (AID 1159552; also: nearly all actives have a fitted effect of over 50% in size; also: potency is read from the fitted curve at half-maximal effect). A digest of the protocol: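 Antagonism of retinol-induced RARE reporter activity was measured in C3RL4 cells. Exposure to compounds and 1 uM final retinol lasted 6 hr at 37 C, with luminescence as endpoint.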
The nature of test [11]: qHTS assay to identify small molecule antagonists of the vitamin D receptor (VDR) signaling pathway - cell viability counter screen (AID 743225). In short, it runs like this:
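Same-well multiplex: following 16 h treatment of HEK 293T cells carrying a UAS-driven beta-lactamase reporter with compound and agonist (3 nM final), and a 2 h FRET substrate step, CellTiter-Glo was added and luminescence read after 30 min.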

Test [12] in a line: qHTS assay to identify small molecule agonists of the endoplasmic reticulum stress response signaling pathway - cell viability counter screen (AID 1159517; calls by dose curve). A digest of the protocol:
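Luminescence readout: CellTiter-Glo, 30 min RT, same wells as the ESRE-bla reporter read. HeLa ESRE-bla, 1,500 cells/well, o/n 37 C; cpd 5 hr 37 C/5% CO2.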

Test [13] is described as follows: qHTS assay to identify small molecule agonists of the retinoic acid receptor (RAR) signaling pathway (AID 1159553). Also: potency is read from the fitted curve at half-maximal effect. In short, it runs like this:
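Agonist activity was scored in C3RL4 cells bearing a retinoic acid response element luciferase construct. Cells were treated with compounds for 6 hr at 37 C, and luciferase signal was measured as luminescence.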

Test [14] deals with Retinoic acid receptor RXR-alpha (Homo sapiens) (UniProt P19793). In words: qHTS assay to identify small molecule agonists of the RXR signaling pathway (AID 1159527; calls by dose curve; also: % is scaled to controls: 0 for no effect and ±100 for the full control effect; nearly all actives have a fitted effect of over 35% in size). A digest of the protocol:
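Compounds in DMSO were added to RXR-alpha-UAS-bla HEK 293T cells kept in 2% charcoal-stripped serum, and incubated 16 hr at 37 C with 5% CO2. Reporter signal came from a 2 hr B/G FRET substrate step.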

Test [15] in a line: qHTS assay to identify small molecule agonists of the endoplasmic reticulum stress response signaling pathway (AID 1159516; active = well fitted activation curve with a large enough effect in the signal ratio in the repeat runs, not every such curve was filed as active; the % refers to the signal ratio; also: % is scaled to controls: 0 for no effect and ±100 for the full control effect). In short, it runs like this: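 Tox21 10K library screened in quantitative HTS format on ESRE-bla HeLa cells, a beta-lactamase reporter under ER stress response element control; 5 hr treatment, FRET read.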

Sequence of Retinoic acid receptor RXR-alpha (Homo sapiens) (P19793 whole entry, looked up): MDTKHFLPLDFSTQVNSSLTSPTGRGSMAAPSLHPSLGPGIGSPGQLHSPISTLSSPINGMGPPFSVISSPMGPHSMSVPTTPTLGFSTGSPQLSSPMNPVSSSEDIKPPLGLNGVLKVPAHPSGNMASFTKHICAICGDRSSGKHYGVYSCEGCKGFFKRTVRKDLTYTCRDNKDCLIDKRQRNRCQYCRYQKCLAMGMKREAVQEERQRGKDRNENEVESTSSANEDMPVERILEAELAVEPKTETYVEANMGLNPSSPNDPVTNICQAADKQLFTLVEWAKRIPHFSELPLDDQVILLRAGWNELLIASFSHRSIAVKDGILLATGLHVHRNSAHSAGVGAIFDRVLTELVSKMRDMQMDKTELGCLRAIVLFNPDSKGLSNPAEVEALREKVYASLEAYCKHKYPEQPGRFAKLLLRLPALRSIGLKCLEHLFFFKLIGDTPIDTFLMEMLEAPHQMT

On to `C[Si]1(C)O[Si](C)(C)O[Si](C)(C)O1`, for which the Potency entry in [1], in [4], in test [5], in test [8], in [9] and in [10] was “inactive” each time. Further, the outcome in [2], in test [3], in [6] and in test [7] was inactive.

As for `O=C(O)Cc1ccc(-c2ccccc2)cc1`, the Potency entry in test [1], in test [11], in test [4], in test [9], in test [10] and in test [13] was “inactive” throughout. The molecule was called inactive in [2], in [3], in test [12], in test [6] and in test [7].

With `O=C(CS)OCCOC(=O)CS`, the Potency entry in test [1], in [11], in test [5], in test [14] and in test [13] was “inactive” in each case. Further, the outcome in [2], in test [3], in test [12], in test [6] and in [7] was inactive. Moreover, the Potency in test [10] was 27.3 µM (active).

Consider `O=C(/C=C/c1ccccc1)OCCCc1ccccc1`, for which the Potency result in test [1], in test [11], in test [4], in test [5], in test [14] and in test [8] was “inactive” in each case. Moreover, in test [10], the Potency result is “inactive”. Also, the call in test [2], in test [3], in test [15], in [6] and in [7] was inactive. For the same molecule, the Potency in [13] is 61.1 µM (active).

Turning to `C=CC(C)=CCC=C(C)C`, the Potency result in [1], in test [11], in test [4], in test [14], in test [8] and in test [9] was “inactive” throughout. Moreover, the outcome in [2], in [3], in [12], in test [6] and in test [7] was inactive.

As to `CC1CC(O)CC(C)(C)C1` (stereo not drawn), the Potency entry in test [1], in test [4], in test [9], in [10] and in test [13] was “inactive” in each case. The result in test [2], in test [12], in [6] and in [7] was inactive.

Take `O=C(N[C@@H](c1ccccc1)[C@@H]1CCCCN1)c1cccc(C(F)(F)F)c1Cl`: the Potency in test [1] is 30.9 µM (active). The outcome in [2], in test [15], in test [12] and in test [6] was inactive. The Potency result in test [4], in test [8] and in [9] was “inactive” each time.

Turning to `c1cc[c]([Bi]([c]2ccccc2)[c]2ccccc2)cc1`, the Potency entry in test [1], in test [11] and in test [9] was “inactive” each time. In addition, the result in test [2], in test [15], in test [12] and in test [6] was inactive. Besides, the Potency in [5] is 30.6 µM (active).

Consider `CO[C@H]1O[C@H](CO)[C@@H](O)[C@H](O)[C@H]1O`, for which the Potency entry in test [1], in test [11], in test [4], in test [5], in test [8] and in test [9] was “inactive” each time. Besides, in [10], the Potency result is “inactive”. Also, the molecule was classed as inactive in test [2], in test [15], in test [6] and in test [7].

Consider `C/C=C(\C)C(=O)OCCC(C)CCC=C(C)C` (stereo not drawn), for which the Potency result in test [1], in test [11], in test [4], in test [14], in test [8] and in test [9] was “inactive” each time. Also, the outcome in [2], in [12], in test [6] and in [7] was inactive.

Consider `CCCC(=O)O[C@]1(C(=O)COC(=O)CC)CC[C@H]2[C@@H]3CCC4=CC(=O)CC[C@]4(C)[C@H]3[C@@H](O)C[C@@]21C`, for which the Potency entry in test [1] and in [11] was “inactive” in each case. Further, the result in [2], in [15] and in [12] was inactive. In [4], the activity, negative = cytotoxicity is 0.636% [at 19 µM]. Further, the viability change, negative = cytotoxic in test [6] is -0.096% [at 15.8 µM]. In addition, the activation in [7] was -6.02% [at 15.8 µM]. The activity change, negative = cytotoxicity in test [9] was -1.52% [at 19 µM].

Turning to `CN(C)CCOC1=Cc2ccccc2Sc2ccc(Cl)cc21`, the Potency entry in test [1], in [4], in test [9] and in [13] was “inactive” in each case. Besides, the call in [2], in test [12] and in test [6] was inactive.
